# Compound activity from PubChem BioAssay.
# MenB inh: inhibitors of Mycobacterium tuberculosis MenB enzyme; P9WNP5; MenB enzyme assay, absorbance read-out; inhibition, % (test concentration not listed); 0.43% of 100,000 active; AID 540299; in the data active = inhibition above about 21%, passing the limit was not always enough
# AID504770: growth inhibitors of E. coli YBA685 in a screen for V. cholerae RctB (chromosome II replication) inhibitors; z-score (no concentration beside the values); E. coli YBA685 rctB-dependent plasmid, OD600 growth, 3 h; stronger effect = lower value; 0.27% of 130,000 active; in the data active = z-score below about -2, passing the limit was not always enough
# PV pol inh: inhibitors of poliovirus RNA polymerase binding and polymerization | 0.66% of 150,000 active | poliovirus polymerase elongation, fluorescence polarization; stronger effect = lower value | P03300 | % elongation, % (compound at 16.7 µg/mL); in the data active = % elongation below about 90%
# MbtI inh: MbtI salicylate synthase inhibition. inhibition, % (concentration not given with the values). 0.89% of 100,000 active. AID 493033. purified MbtI enzyme, fluorescence intensity read-out. P9WFX0; in the data active = inhibition mostly above about 56%, no sharp cut-off; inactive = mostly below about 77%
# Target sequence (P9WFX0 whole entry, looked up): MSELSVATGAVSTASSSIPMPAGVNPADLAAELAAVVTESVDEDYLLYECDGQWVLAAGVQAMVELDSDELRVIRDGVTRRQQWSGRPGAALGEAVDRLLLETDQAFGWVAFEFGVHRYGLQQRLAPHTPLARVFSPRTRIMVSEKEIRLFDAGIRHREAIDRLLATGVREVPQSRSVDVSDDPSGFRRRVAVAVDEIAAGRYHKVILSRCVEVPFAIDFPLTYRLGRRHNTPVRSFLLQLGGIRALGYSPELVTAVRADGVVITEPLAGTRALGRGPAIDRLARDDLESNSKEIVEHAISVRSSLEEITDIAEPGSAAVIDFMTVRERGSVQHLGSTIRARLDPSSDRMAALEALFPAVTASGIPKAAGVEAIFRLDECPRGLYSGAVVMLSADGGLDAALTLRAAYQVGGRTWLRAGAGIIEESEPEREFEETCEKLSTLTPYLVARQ
# Hits are given with their value; . = inactive; / = no result shown. An excerpt weighted towards active compounds, which were near 1.5% of everything screened.
SMILES,MenB inh,AID504770,PV pol inh,MbtI inh
Cc1[nH]c(=S)sc1CC(=O)N(C)Cc1ccccc1Cl,.,.,.,76
Oc1ccc(N=Cc2ccco2)cc1,.,.,.,.
Cc1ccc(NCC(=O)N2CCN(c3ncccn3)CC2)cc1,.,.,.,.
Nc1cc(=O)[nH]c(SCC(=O)N(c2ccccc2)c2ccccc2)n1,.,.,.,.
O=C(c1ccccc1O)N1CCOCC1,.,.,.,/
CC1CCN(CC(=O)Nc2ccc(F)cc2)CC1,.,.,.,.
COc1cccc(NC(=O)COc2coc(CSc3nncn3C)cc2=O)c1,.,.,.,.
CCOC(=O)c1c(NC(=O)c2ccc(S(=O)(=O)N(C)C)cc2)sc2c1CCN(C)C2,/,/,.,/
O=C1c2ccccc2C(=O)c2c1oc1c3c(ccc21)OCN(CCCN1CCOCC1)C3,.,.,86.0,.
Cc1occc1C(=O)NCc1ccccc1,56,.,.,.
Cc1ccc(S(=O)(=O)N=C2C=CC(=O)C=C2)cc1,.,.,.,96
CCOC(=O)c1c(NC(=O)c2cc(C)on2)sc(C)c1C,/,/,78,/
CN(C)c1ccc(NC(=S)c2ccccn2)cc1,.,.,.,68
Cc1ccc(N2CC(C(=O)Nc3ccc(S(=O)(=O)NC4CCCCC4)cc3)CC2=O)cc1 (stereo not given),.,.,.,.
CCOc1nc(NCc2ccco2)nc(N2CC3CC(C2)c2cccc(=O)n2C3)n1 (stereo not given),39,.,.,.
CCc1nc(SCc2ccccc2)[nH]c(=O)c1C,.,.,.,83
N#Cc1oc2ccccc2c1NC(=O)CSc1nnc(-c2ccccc2)n1Cc1ccco1,38.6,.,/,.
O=C(O)CCC(=O)N1N=C(c2ccccc2)CC1c1ccc2nccnc2c1 (stereo not given),49.9,.,.,.
O=C(O)c1ccc(C(=O)O)c(C(=O)c2ccccc2)c1,/,.,/,/
N#Cc1ccc(COC(=O)C2CCCCN2S(=O)(=O)c2cccc3nsnc23)cc1 (stereo not given),.,.,42.0,.
N#CSC(C#N)Cc1ccccc1 (stereo not given),.,-6.5,.,83
NNC(=O)c1nn(-c2ccccc2)c(=O)c2c(N)scc12,.,.,.,.
COc1ccccc1Nc1nn2c(=O)c3ccc(C(=O)NCCCOC(C)C)cc3nc2s1,/,/,.,/
N#C/C(C(N)=O)=C(/S)Nc1ccccc1,.,-3.8,.,.
COc1ccc(C2NC(=O)c3[nH]nc(-c4cccc(OC)c4)c32)cc1 (stereo not given),.,.,.,.
SMILES,MenB inh,AID504770,PV pol inh,MbtI inh
CCN(CC)c1ccc(NC(=S)Nc2ccc(S(N)(=O)=O)cc2)cc1,.,.,.,63
O=C(CCN1C(=O)c2ccccc2C1=O)OCc1ccco1,.,.,90,.
CCn1c(COc2cccc(C)c2)nnc1SCC(=O)N1C(C)CCCC1C (stereo not given),39,.,.,.
CCn1c(CS(=O)(=O)c2cc(C)ccc2C)nc2cc(C(=O)O)ccc21,.,.,81.0,.
Sc1ccc2c(c1)OCCCO2,.,.,.,94
CCOC(=O)c1c(CN2CCCC2)oc2ccc(OC)cc12,.,.,.,.
O=C(NCCSc1ccc(Cl)cc1)Nc1ccccc1,.,-4.5,.,.
COc1ccccc1N1C(=O)C2CSC(c3ccc(C)cc3)N2C1=O (stereo not given),.,.,.,.
COC(=O)c1sc(NC(=O)C(F)(F)F)c(C(=O)OC)c1C,.,.,.,.
O=C(Cc1ccccc1)OC1OCCOC1OC(=O)Cc1ccccc1 (stereo not given),.,.,.,.
Cc1oc2c(c1C(=O)O)C(=O)c1ccccc1C2=O,.,.,66,.
Cc1ccc(NC2=C(c3ccc(C(F)(F)F)cc3)C(=O)c3ccccc32)cc1C,/,/,81.0,/
O=S1(=O)CCC(n2nnnc2-c2ccccc2)C1 (stereo not given),/,-2.75,/,/
S=C1CSc2ccccc2N1,.,.,.,77.7
Cc1ccc(C(=O)Cn2c(=N)sc3cc(C)ccc32)cc1,.,.,.,.
CCOC(=O)c1c(NC(=O)c2ccccc2C(=O)O)sc2c1CCCC2,.,.,.,.
Cn1cccc1C(=O)NC(=O)CSc1nc2ncc(Cl)cc2[nH]1,.,.,.,.
N#CC(C#N)=Cc1c(Cl)nc2sccn12,.,.,67,.
O=C(Nc1sc2c(c1C(=O)O)CCCC2)c1ccc(Br)cc1,.,.,85.0,/
CN(C)c1ccc(/C=C2\C(=O)N(c3ccccc3)N=C2C(=O)O)cc1,.,.,.,.
[O-]c1n[n+](-c2ccccc2)no1,.,-3.05,.,/
Cc1cccn(Cc2c(Cl)cccc2Cl)c1=O,.,.,.,.
O=C(Nc1nnc(C2CC2)s1)C(F)(F)F,/,.,/,/
Cc1nn(C)c2c1S(=O)(=O)N=C(N1CCOCC1)S2,.,.,81,.
Cc1cc2c(cc(C(=O)N3CCC(C(=O)NCc4ccc5c(c4)OCO5)CC3)n2Cc2c(F)cccc2Cl)o1,.,.,.,.
SMILES,MenB inh,AID504770,PV pol inh,MbtI inh
Cn1cc(NC(=O)NCc2ccccn2)c2ccccc2c1=O,.,-2.05,.,.
O=C(CSc1ccc(S(=O)(=O)N2CCCC2)cn1)Nc1ccc2c(c1)OCCCO2,.,.,.,.
Cc1ccc(S(=O)(=O)N(C)c2ccccc2)cc1,.,.,.,.
COC(=O)COc1ccc(S(=O)(=O)Nc2ccc(OC)cc2)cc1C,.,.,.,.
CC1(C)CC(=O)C=C(Nc2ccccc2F)C1,.,-2.55,.,.
C=CCSc1nc2c(c(=O)[nH]1)C(c1ccncc1)C(C(=O)OC)=C(C)N2 (stereo not given),.,.,.,.
Cc1csc(Nc2ccc(Cl)cc2)n1,.,.,.,62.5
Cc1nn(-c2ccccc2)c2c1P(=S)(N1CCOCC1)OC(c1ccccc1)=N2 (stereo not given),.,.,88,.
CC(C)c1ccc(NC(=S)NCc2ccc(C#N)cc2)cc1,.,.,.,.
CCc1ccccc1-n1nnc(C(=O)NCc2ccc3c(c2)OCO3)c1N,.,.,.,.
O[N+]1=CC=CCC1=S.On1ccccc1=S.[Zn],.,-4,.,.
Cn1ccnc1C(O)(CC(=O)O)C(F)(F)F (stereo not given),.,.,.,.
COc1cccc(CNC(=O)C2c3ccccc3C(=O)N3CCc4cc(OC)c(OC)cc4C23)c1 (stereo not given),/,.,/,/
c1ccc2sc(SN3CCOCC3)nc2c1,.,.,.,84
OC(COc1ccc2cc(Br)ccc2c1)Cn1cccn1 (stereo not given),27.5,.,.,/
O=C(Oc1cc(Cl)cc(Cl)c1)C12CC3CC(CC(C3)C1)C2,.,.,.,.
COc1ccc(N2C(=O)Cc3ccccc3C2=O)cc1,/,.,/,/
Cc1ccc(S(=O)(=O)N(C)C)cc1,/,.,.,.
O=C(CSc1ccc2c(c1)OCCO2)Nc1ccccc1,.,.,.,.
O=C(O)/C=C/c1ccco1,.,.,.,.
Oc1c(C(c2ccc(C(F)(F)F)cc2)N2CCOCC2)ccc2cccnc12 (stereo not given),.,.,.,64
O=C1NC(=S)NC(=O)C1C1CCCCC1,.,.,.,.
CCCC1NC(=S)N(c2ccccc2)N1 (stereo not given),.,.,.,97.8
O=C(OCn1nnc2ccccc2c1=O)C1COc2ccccc2O1 (stereo not given),.,.,.,58
